From PubChem
HEK cytotox = Cytotoxic Profiling in HEK 293 Cell Line of Diverse Libraries Using Quantitative High-Throughput Screening | HEK 293 viability, ATP luminescence (CellTiter-Glo), 48-72 h | Potency, µM (titrated, usually from 115 µM), for the others: at the top dose activity change, negative = cytotoxicity, actives largely listed as inhibitors | actives 6.6% (n = 94,000) | AID 1345083, 2018; also: nearly all actives have a fitted effect of over 60% in size
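CellTiter-Glo luminescence (cellular ATP) was read after 48 or 72 hr of compound exposure at 37 degree Celsius. Cells were HEK 293 plated at 250 cells/well.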
NPR1 antag = Natriuretic polypeptide receptor (hNpr1) antagonism - Primary qHTS | Potency, µM (titrated, usually from 46.3 µM), for inactives: at the top dose activity change, negative = inhibition, hits mostly inhibitors | AID 1347048, 2019 | HEK293 hNpr1 GloSensor cGMP, ANP-stimulated luminescence | Atrial natriuretic peptide receptor 1 (Homo sapiens), P16066 | actives 1.6% (n = 76,000); calls by dose curve; also: nearly all actives have a fitted effect of over 60% in size
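HEK293 cells stably expressing human Npr1 and cGMP GloSensor pGS-40F, loaded 2 h with 2% GloSensor reagent, given compound 30 min at room temperature. Luminescence read before and 20 min after 0.1 nM hNppA.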
Luciferase inh = Firefly luciferase inhibition profiling of diverse chemical library using quantitative high-throughput screening. purified P. pyralis luciferase, luminescence, biochemical. Luciferin 4-monooxygenase (Photinus pyralis), P08659. Potency, µM (top dose mostly 115 µM), most hits filed as inhibitors. actives 2.5% (n = 76,000); also: nearly all actives have a fitted effect of over 65% in size
Target sequence (P08659 whole entry, looked up): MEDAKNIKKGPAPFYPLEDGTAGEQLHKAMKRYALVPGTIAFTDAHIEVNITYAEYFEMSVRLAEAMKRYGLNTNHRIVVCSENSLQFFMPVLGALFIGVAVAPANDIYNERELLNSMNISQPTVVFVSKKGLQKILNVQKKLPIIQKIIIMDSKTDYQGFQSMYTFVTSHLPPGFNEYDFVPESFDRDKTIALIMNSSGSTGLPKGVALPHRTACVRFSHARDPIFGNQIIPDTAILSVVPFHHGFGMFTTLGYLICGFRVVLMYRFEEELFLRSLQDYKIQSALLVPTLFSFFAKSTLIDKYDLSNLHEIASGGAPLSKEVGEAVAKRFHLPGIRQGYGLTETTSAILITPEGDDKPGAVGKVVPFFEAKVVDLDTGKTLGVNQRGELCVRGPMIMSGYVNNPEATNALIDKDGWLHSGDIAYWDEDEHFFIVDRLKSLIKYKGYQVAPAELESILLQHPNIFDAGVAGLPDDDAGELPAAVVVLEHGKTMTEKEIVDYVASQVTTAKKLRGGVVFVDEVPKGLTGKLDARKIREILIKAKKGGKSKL
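Cell-free enzyme assay, 10nM P. pyralis luciferase, luciferin and ATP each at 10uM. Inhibition profiled over a 6-point titration, read as luminescence.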
3T3 cytotox = Cytotoxic Profiling in NIH 3T3 Cell Line of Diverse Libraries Using Quantitative High-Throughput Screening; Potency, µM (top dose mostly 96.7 µM), for inactives: at the highest dose activity change, negative = cytotoxicity, usual class: inhibitors; actives 4.3% (n = 94,000); AID 1345082, 2018; NIH 3T3 viability, CellTiter-Glo ATP luminescence, 48-72 h; also: nearly all actives have a fitted effect of over 55% in size
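ATP-dependent luminescence (CellTiter-Glo) served as the viability signal for NIH 3T3 cells treated with compound for 48 or 72 hr at 37 °C.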
Numbers without * were called inactive; [ ] = dose if it differs, or a comment. Hits are enriched below; roughly 11% of the tested compounds scored in any of these assays. Unless noted, calls follow the shape of the dose curve; as a rule, active = well fitted curve in the direction sought with a large enough effect; inconclusive = small, poorly fitted or top-dose-only effect, or another doubt; inactive = no such curve, though single readings can be large; an effect the other way counts as inactive or inconclusive. % is scaled to controls: 0 for no effect and ±100 for the full control effect; potency is read from the fitted curve at half-maximal effect.

How did CC1(O)CCCN(Cc2cc3cc4c(cc3nc2-c2ccc(Cl)cc2)OCO4)C1 (stereo unspecified) do in these assays?
HEK cytotox: inconclusive; NPR1 antag: -2%; Luciferase inh: 32µM*; 3T3 cytotox: inconclusive

How did COc1cccc(-c2nc3cnccn3c2NCCC(=O)N2CCCC(C)C2)c1 (stereo unspecified) do in these assays?
HEK cytotox: -10%; NPR1 antag: 4%; Luciferase inh: inactive; 3T3 cytotox: inactive

Results for COCC1CN(C)CC12CCN(C(=O)Cc1cccc(Cl)c1)CC2 (stereo unspecified) ?
HEK cytotox: 35µM*; NPR1 antag: -15%; Luciferase inh: inactive; 3T3 cytotox: inconclusive

What do the screens show for `CCc1nn(-c2ccc(OC)cc2)c(Oc2ccccc2F)c1CCC(=O)N(CC)CC`?
HEK cytotox: inconclusive; NPR1 antag: -16%; Luciferase inh: inactive; 3T3 cytotox: 45µM*

What do the screens show for `Cc1ncccc1C(=O)N1CCC2(CC1)NCCc1c2[nH]c2ccccc12`?
HEK cytotox: -11%; NPR1 antag: 12%; Luciferase inh: inactive; 3T3 cytotox: -14%

How did COc1ccc(-c2onc(C)c2C(=O)NC2CCCc3ccccc32)cc1 (stereo unspecified) do in these assays?
HEK cytotox: inconclusive; NPR1 antag: -5%; Luciferase inh: 28µM*; 3T3 cytotox: inconclusive

How did Cc1c(Cl)cccc1NC(=O)c1cnc(-c2ccccc2)nc1-c1ccncc1 do in these assays?
HEK cytotox: inconclusive; NPR1 antag: inconclusive; Luciferase inh: inactive; 3T3 cytotox: 35µM*

How did COc1ccc(NC(=O)C2(C)CCCc3cnc(NCc4ccccc4)nc32)cn1 (stereo unspecified) do in these assays?
HEK cytotox: inconclusive; NPR1 antag: -16%[70.6 µM]; Luciferase inh: inactive; 3T3 cytotox: inconclusive

Results for OC1(c2cccc(C(F)(F)F)c2)CCN(Cc2nc(-c3cccs3)no2)CC1 ?
HEK cytotox: inconclusive; NPR1 antag: inconclusive; Luciferase inh: inactive; 3T3 cytotox: inconclusive

What do the screens show for `COc1ccc(-c2cc(N3CCCC(NC(=O)c4cccc(F)c4)C3)n[nH]2)cc1` (stereo unspecified)?
HEK cytotox: inconclusive; NPR1 antag: -5%; Luciferase inh: inconclusive; 3T3 cytotox: inconclusive

Results for CC(NC(=O)C1CCN(C(=O)c2ncn3c2COC(c2ccc(Cl)cc2)C3)CC1)c1ccccc1 (stereo unspecified) ?
HEK cytotox: 2%; NPR1 antag: 4%; Luciferase inh: inactive; 3T3 cytotox: inactive

How did O=c1n(CCN2CCCC(N[S+](=O)([O-])c3ccccc3)C2)nc2n1CCCC2 (stereo unspecified) do in these assays?
HEK cytotox: inactive; 3T3 cytotox: -13%

What do the screens show for `Cc1ccc(-c2ccccc2CN2CCN(C(=O)c3ccccc3Cl)CC2)cc1Cl`?
HEK cytotox: 40µM*; 3T3 cytotox: 40µM*

What do the screens show for `CN(C)Cc1cccc(-c2cc3c(ccn3Cc3ccncc3)c(N3CCOCC3)n2)c1`?
HEK cytotox: 89µM*; NPR1 antag: -11%[70.6 µM]; Luciferase inh: inactive; 3T3 cytotox: 40µM*

Results for Cc1ccc(C(=O)N2CCC[C@@H]2C(=O)N2CCC(N3CCOC3=O)CC2)cc1 ?
HEK cytotox: -7%; 3T3 cytotox: -7%

Results for CC(C)C[C@@H]1N[C@H](C(=O)O)Cc2cn(CC3CC3)c3cccc1c23 ?
HEK cytotox: inconclusive; NPR1 antag: inconclusive; Luciferase inh: inactive; 3T3 cytotox: inconclusive

What do the screens show for `CC(C)Oc1ccccc1CN1C[C@@H](CO)[C@H](c2ccncc2)C1`?
HEK cytotox: 40µM*; NPR1 antag: -17%; Luciferase inh: inactive; 3T3 cytotox: inconclusive

What do the screens show for `O=C(COc1ccccc1)Nc1ccc2c(c1)CN(CCc1ccc(F)cc1)C(=O)CO2`?
HEK cytotox: inconclusive; NPR1 antag: 16µM*; Luciferase inh: inconclusive; 3T3 cytotox: inconclusive

What do the screens show for `O=C(COc1ccccc1)N1CC(Oc2ccc(-c3noc(C4CCOCC4)n3)cc2)C1`?
HEK cytotox: inconclusive; NPR1 antag: inconclusive; Luciferase inh: inactive; 3T3 cytotox: -30%

How did OCc1ccc(CN2C[C@H](O)C[C@H]2c2nc(-c3ccc(F)cc3)no2)o1 do in these assays?
HEK cytotox: 1%[172 µM]; NPR1 antag: 5%[70.6 µM]; Luciferase inh: 45µM*; 3T3 cytotox: inactive

How did Cc1ccc(Nc2ccnc(N3CCCC(C(=O)NCC(F)(F)F)C3)n2)cc1 (stereo unspecified) do in these assays?
HEK cytotox: inconclusive; 3T3 cytotox: 35µM*

Results for CC(C)CN1C(=O)COC[C@@H]1[C@H](O)c1ccc(NC(=O)C2CCCCC2)cc1 ?
HEK cytotox: inconclusive; NPR1 antag: 1%[70.6 µM]; Luciferase inh: inactive; 3T3 cytotox: -18%[138 µM]

What do the screens show for `CCOC(=O)C1CCN(C(=O)CC(c2ccc(OC)c(OC)c2)c2c[nH]c3c(CC)cccc23)CC1` (stereo unspecified)?
HEK cytotox: 79µM*; NPR1 antag: 3%; Luciferase inh: inactive; 3T3 cytotox: inconclusive

What do the screens show for `COc1ccccc1Cn1c(=O)c(C(=O)N2CCN(C(=O)C3CCCC3)CC2)nc2cccnc21`?
HEK cytotox: inconclusive; 3T3 cytotox: -29%

Results for COc1ccc(CNc2ncnc3c2CN(C2CCCNC2)C(=O)CN3C)cc1OC (stereo unspecified) ?
HEK cytotox: 5%; 3T3 cytotox: -8%

How did CC(C)c1nc2c(c(-c3ccc(Cl)cc3)n1)CCN([S+](=O)([O-])c1ccccc1)CC2 do in these assays?
HEK cytotox: inconclusive; 3T3 cytotox: -21%

Results for O=C(Nc1cccc(Cl)c1)C1CCCCN1Cc1ccc(-c2cccs2)cc1 (stereo unspecified) ?
HEK cytotox: 28µM*; 3T3 cytotox: inconclusive

What do the screens show for `COc1ccc(C(=O)Nc2nc3c(s2)C[C@@H]2[C@](C)(CO)[C@H](O)CC[C@@]2(C)[C@@H]3CC(=O)N2CCC(C)CC2)cc1`?
HEK cytotox: inconclusive; NPR1 antag: -14%; Luciferase inh: inactive; 3T3 cytotox: 18µM*

How did O=C(Nc1ccc(Cl)cc1)c1nc2c(o1)CCN(Cc1nccs1)CC2 do in these assays?
HEK cytotox: inconclusive; NPR1 antag: 2.2µM*; Luciferase inh: 22µM*; 3T3 cytotox: inconclusive

How did Fc1ccccc1CN1CCOC[C@H]1c1ncc(-c2ccc(Cl)s2)[nH]1 do in these assays?
HEK cytotox: inconclusive; NPR1 antag: inconclusive; Luciferase inh: inactive; 3T3 cytotox: 89µM*

How did O=C1OC[C@@H]2CCN(C3CCCC3)Cc3ccc(F)cc3N12 do in these assays?
HEK cytotox: inactive; NPR1 antag: -3%[70.6 µM]; Luciferase inh: inactive; 3T3 cytotox: inactive

How did CCN(C1CCOCC1)C1CN(C(=O)c2ccccn2)C1 do in these assays?
HEK cytotox: -6%; NPR1 antag: 3%; Luciferase inh: inactive; 3T3 cytotox: inactive

How did COc1ccc(CNc2cc3c(cn2)CN(C)CCN3)cc1OC do in these assays?
HEK cytotox: inconclusive; NPR1 antag: 2%[70.6 µM]; Luciferase inh: inactive; 3T3 cytotox: inconclusive
